Assay results as given in the supplement of paper PMC7695840.

Each compound was assayed on Staphylococcus aureus MW2 delta-mecA (mecA-) (assay: normalized GFP fluorescence (growth of mecA- strain) (fraction of control range); higher = more growth of mecA- strain). Settings: compound concentration: 150 uM; cefoxitin: subinhibitory; fluorescent label: GFP.
Summary of the method: (§1)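 In 1536-well plates holding 150 μM compound (1.5% DMSO), a 1:1 mix of pre-induced S. aureus MW2 cells was added at 5 µL/well, in one replicate. One strain carried the gene and DsRed, the other lacked the gene and carried GFP, and the LB held a subinhibitory antibiotic dose chosen daily. Plates stood unshaken for 20 h at 37 °C, 90% humidity, before DsRed (540/590) and GFP (485/520) readings, which were scaled per plate to single-strain control medians, with plates high in untreated ratio and rows above DsRed/GFP 10 dropped.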

Row | SMILES | normalized GFP fluorescence
1 | O=C(Oc1ccccc1C(=O)O)c1ccccc1O | 0.297
2 | CC[C@H]1OC(=O)[C@H](C)[C@@H](O[C@H]2C[C@@](C)(OC)[C@@H](O)[C@H](C)O2)[C@H](C)[C@@H](O[C@@H]2O[C@H](C)C[C@H](N(C)C)[C@H]2O)[C@](C)(OC)C[C@@H](C)C(=O)[C@H](C)[C@@H](O)[C@]1(C)O [Clarithromycin (Biaxin, Klacid)] | 0.181
3 | CC(C)NCC(O)COc1ccc(COCCOC(C)C)cc1 (stereo not drawn) | 0.499
4 | CC(=O)OCC(=O)[C@@]12N=C(C)O[C@@H]1C[C@H]1[C@@H]3CCC4=CC(=O)C=C[C@]4(C)[C@H]3[C@@H](O)C[C@@]12C | 0.231
5 | O=C(c1ccc(F)cc1)C1CCN(CCn2c(=O)[nH]c3ccccc3c2=O)CC1 | 0.217
6 | NC(=O)OCC(COC(N)=O)c1ccccc1 [Felbamate] | 0.382
7 | Cc1cn[nH]c1 | 0.665
8 | C#Cc1cccc(Nc2ncnc3cc4c(cc23)OCCOCCOCCO4)c1 [Icotinib] | 0.488
9 | CC[C@@H](CO)NCCN[C@@H](CC)CO | 0.377
10 | C=C1CC[C@H](O)C/C1=C/C=C1\CCC[C@]2(C)[C@@H]([C@H](C)/C=C/[C@H](C)C(C)C)CC[C@@H]12 | 0.177
11 | CCN(CC)CCNC(=O)c1cc(Cl)c(N)cc1OC | 0.639
12 | N#C[C@@H]1C[C@@H]2C[C@@H]2N1C(=O)[C@@H](N)C12CC3CC(CC(O)(C3)C1)C2 | 0.824
13 | O=C1CN(/N=C/c2ccc(-c3ccc([N+](=O)[O-])cc3)o2)C(=O)N1 | 0.519
14 | Nc1ccc(S(=O)(=O)Nc2ccccn2)cc1 | 0.364
15 | NC(=O)C1(N2CCCCC2)CCN(CCCC(=O)c2ccc(F)cc2)CC1 | 0.529
16 | CCCC(=O)OCOC(=O)C1=C(C)NC(C)=C(C(=O)OC)C1c1cccc(Cl)c1Cl (stereo not drawn) [Cleviprex (Clevidipine)] | 0.13
17 | CCc1nc(N)nc(N)c1-c1ccc(Cl)cc1 | 0.211
18 | CC(=O)c1ccc2c(c1)N(CCCN(C)C)c1ccccc1S2 | 0.165
19 | O=C(O)c1cc(/N=N/c2ccc(S(=O)(=O)Nc3ccccn3)cc2)ccc1O [Sulfasalazine (Azulfidine)] | 0.311
20 | O=C(CCCN1CCC(O)(c2ccc(Cl)cc2)CC1)c1ccc(F)cc1 | 0.45

Row | SMILES | normalized GFP fluorescence
21 | CCCC1O[C@@H]2C[C@H]3[C@@H]4CCC5=CC(=O)C=C[C@]5(C)[C@H]4[C@@H](O)C[C@]3(C)[C@]2(C(=O)CO)O1 (stereo partly drawn) | 0.226
22 | CC(=O)CC(c1ccccc1)c1c(O)c2ccccc2oc1=O (stereo not drawn) | 0.718
23 | CN(C)CCc1c[nH]c2ccc(CS(=O)(=O)N3CCCC3)cc12 | 0.546
24 | Cc1cc2c(cc1CC(=O)c1sccc1S(=O)(=O)Nc1onc(C)c1Cl)OCO2 | 0.251
25 | CC1=CC(=O)c2ccccc2C1=O | 0.0466
26 | C=CC[C@@H]1/C=C(\C)C[C@H](C)C[C@H](OC)[C@H]2O[C@@](O)(C(=O)C(=O)N3CCCC[C@H]3C(=O)O[C@H](/C(C)=C/[C@@H]3CC[C@@H](O)[C@H](OC)C3)[C@H](C)[C@@H](O)CC1=O)[C@H](C)C[C@@H]2OC [FK-506 (Tacrolimus)] | 0.0621
27 | COc1ccc(CC(C)NCC(O)c2ccc(O)c(NC=O)c2)cc1 (stereo not drawn) [Formoterol hemifumarate] | 0.777
28 | CC(=O)CC(c1ccc([N+](=O)[O-])cc1)c1c(O)c2ccccc2oc1=O (stereo not drawn) | 0.279
29 | Cc1nc2n(c(=O)c1CCN1CCC(c3noc4cc(F)ccc34)CC1)CCCC2 | 0.481
30 | Cc1ccccc1C(=O)Nc1ccc(C(=O)N2CCCC(O)c3cc(Cl)ccc32)c(C)c1 (stereo not drawn) | 0.188
31 | CC(C)c1nc(CN(C)C(=O)N[C@H](C(=O)N[C@@H](Cc2ccccc2)C[C@H](O)[C@H](Cc2ccccc2)NC(=O)OCc2cncs2)C(C)C)cs1 [Ritonavir] | 0.0352
32 | O=C(NCC(O)CO)c1c(I)c(C(=O)NCC(O)CO)c(I)c(N(CCO)C(=O)CO)c1I (stereo not drawn) | 0.368
33 | COc1cc(CNC(=O)CCCC/C=C/C(C)C)ccc1O | 0.0346
34 | Nc1nnc(-c2cccc(Cl)c2Cl)c(N)n1 [Lamotrigine] | -0.0077
35 | COc1ccc(CCN(C)CCCC(C#N)(c2ccc(OC)c(OC)c2)C(C)C)cc1OC (stereo not drawn) | 0.734
36 | CN(C)C(=N)NC(=N)N | 0.544
37 | Clc1ccc(C(c2ccccc2Cl)C(Cl)Cl)cc1 (stereo not drawn) | 0.148
38 | CC1(C)[C@@H](O[C@H]2O[C@H](C(=O)O)[C@@H](O)[C@H](O)[C@H]2O[C@@H]2O[C@H](C(=O)O)[C@@H](O)[C@H](O)[C@H]2O)CC[C@]2(C)[C@H]3C(=O)C=C4[C@@H]5C[C@@](C)(C(=O)O)CC[C@]5(C)CC[C@@]4(C)[C@]3(C)CC[C@@H]12 [Glycyrrhizic acid] | 0.122
39 | Nc1cc(N2CCCCC2)nc(N)[n+]1[O-] | 0.524

What follows are compounds tested on Staphylococcus aureus MW2 (mecA+) (assay: normalized DsRed fluorescence (growth of mecA+ strain) (fraction of control range); higher = more growth of mecA+ strain). Settings: compound concentration: 150 uM; cefoxitin: subinhibitory; fluorescent label: DsRed.
Summary of the method: as §1

Row | SMILES | normalized DsRed fluorescence
40 | O=C(Oc1ccccc1C(=O)O)c1ccccc1O | 0.236
41 | CC[C@H]1OC(=O)[C@H](C)[C@@H](O[C@H]2C[C@@](C)(OC)[C@@H](O)[C@H](C)O2)[C@H](C)[C@@H](O[C@@H]2O[C@H](C)C[C@H](N(C)C)[C@H]2O)[C@](C)(OC)C[C@@H](C)C(=O)[C@H](C)[C@@H](O)[C@]1(C)O [Clarithromycin (Biaxin, Klacid)] | 0.788
42 | CC(C)NCC(O)COc1ccc(COCCOC(C)C)cc1 (stereo not drawn) | 0.658
43 | CC(=O)OCC(=O)[C@@]12N=C(C)O[C@@H]1C[C@H]1[C@@H]3CCC4=CC(=O)C=C[C@]4(C)[C@H]3[C@@H](O)C[C@@]12C | 0.567
44 | O=C(c1ccc(F)cc1)C1CCN(CCn2c(=O)[nH]c3ccccc3c2=O)CC1 | 0.83
45 | NC(=O)OCC(COC(N)=O)c1ccccc1 [Felbamate] | 0.864
46 | Cc1cn[nH]c1 | 0.838
47 | C#Cc1cccc(Nc2ncnc3cc4c(cc23)OCCOCCOCCO4)c1 [Icotinib] | 0.429
48 | CC[C@@H](CO)NCCN[C@@H](CC)CO | 0.991
49 | C=C1CC[C@H](O)C/C1=C/C=C1\CCC[C@]2(C)[C@@H]([C@H](C)/C=C/[C@H](C)C(C)C)CC[C@@H]12 | 0.448
50 | CCN(CC)CCNC(=O)c1cc(Cl)c(N)cc1OC | 0.756
51 | N#C[C@@H]1C[C@@H]2C[C@@H]2N1C(=O)[C@@H](N)C12CC3CC(CC(O)(C3)C1)C2 | 0.518
52 | O=C1CN(/N=C/c2ccc(-c3ccc([N+](=O)[O-])cc3)o2)C(=O)N1 | 0.706
53 | Nc1ccc(S(=O)(=O)Nc2ccccn2)cc1 | 0.542
54 | NC(=O)C1(N2CCCCC2)CCN(CCCC(=O)c2ccc(F)cc2)CC1 | 0.733
55 | CCCC(=O)OCOC(=O)C1=C(C)NC(C)=C(C(=O)OC)C1c1cccc(Cl)c1Cl (stereo not drawn) [Cleviprex (Clevidipine)] | 0.595
56 | CCc1nc(N)nc(N)c1-c1ccc(Cl)cc1 | 0.879
57 | CC(=O)c1ccc2c(c1)N(CCCN(C)C)c1ccccc1S2 | 1.27
58 | O=C(O)c1cc(/N=N/c2ccc(S(=O)(=O)Nc3ccccn3)cc2)ccc1O [Sulfasalazine (Azulfidine)] | 0.584
59 | O=C(CCCN1CCC(O)(c2ccc(Cl)cc2)CC1)c1ccc(F)cc1 | 1.19

Row | SMILES | normalized DsRed fluorescence
60 | CCCC1O[C@@H]2C[C@H]3[C@@H]4CCC5=CC(=O)C=C[C@]5(C)[C@H]4[C@@H](O)C[C@]3(C)[C@]2(C(=O)CO)O1 (stereo partly drawn) | 1.12
61 | CC(=O)CC(c1ccccc1)c1c(O)c2ccccc2oc1=O (stereo not drawn) | 0.285
62 | CN(C)CCc1c[nH]c2ccc(CS(=O)(=O)N3CCCC3)cc12 | 1
63 | Cc1cc2c(cc1CC(=O)c1sccc1S(=O)(=O)Nc1onc(C)c1Cl)OCO2 | 0.293
64 | CC1=CC(=O)c2ccccc2C1=O | 0.307
65 | C=CC[C@@H]1/C=C(\C)C[C@H](C)C[C@H](OC)[C@H]2O[C@@](O)(C(=O)C(=O)N3CCCC[C@H]3C(=O)O[C@H](/C(C)=C/[C@@H]3CC[C@@H](O)[C@H](OC)C3)[C@H](C)[C@@H](O)CC1=O)[C@H](C)C[C@@H]2OC [FK-506 (Tacrolimus)] | 1.04
66 | COc1ccc(CC(C)NCC(O)c2ccc(O)c(NC=O)c2)cc1 (stereo not drawn) [Formoterol hemifumarate] | 0.699
67 | CC(=O)CC(c1ccc([N+](=O)[O-])cc1)c1c(O)c2ccccc2oc1=O (stereo not drawn) | 0.29
68 | Cc1nc2n(c(=O)c1CCN1CCC(c3noc4cc(F)ccc34)CC1)CCCC2 | 0.492
69 | Cc1ccccc1C(=O)Nc1ccc(C(=O)N2CCCC(O)c3cc(Cl)ccc32)c(C)c1 (stereo not drawn) | 0.541
70 | CC(C)c1nc(CN(C)C(=O)N[C@H](C(=O)N[C@@H](Cc2ccccc2)C[C@H](O)[C@H](Cc2ccccc2)NC(=O)OCc2cncs2)C(C)C)cs1 [Ritonavir] | 1.01
71 | O=C(NCC(O)CO)c1c(I)c(C(=O)NCC(O)CO)c(I)c(N(CCO)C(=O)CO)c1I (stereo not drawn) | 1.04
72 | COc1cc(CNC(=O)CCCC/C=C/C(C)C)ccc1O | 0.539
73 | Nc1nnc(-c2cccc(Cl)c2Cl)c(N)n1 [Lamotrigine] | 1.04
74 | COc1ccc(CCN(C)CCCC(C#N)(c2ccc(OC)c(OC)c2)C(C)C)cc1OC (stereo not drawn) | 0.717
75 | CN(C)C(=N)NC(=N)N | 0.887
76 | Clc1ccc(C(c2ccccc2Cl)C(Cl)Cl)cc1 (stereo not drawn) | 0.731
77 | CC1(C)[C@@H](O[C@H]2O[C@H](C(=O)O)[C@@H](O)[C@H](O)[C@H]2O[C@@H]2O[C@H](C(=O)O)[C@@H](O)[C@H](O)[C@H]2O)CC[C@]2(C)[C@H]3C(=O)C=C4[C@@H]5C[C@@](C)(C(=O)O)CC[C@]5(C)CC[C@@]4(C)[C@]3(C)CC[C@@H]12 [Glycyrrhizic acid] | 1.7
78 | Nc1cc(N2CCCCC2)nc(N)[n+]1[O-] | 0.731
